According to the supplement of paper PMC9262897, “Low-cost anti-mycobacterial drug discovery using engineered E. coli” (Nature Communications, 2022):
Structures can show the parent of a compound that is named as a salt. ± gives the standard deviation of the averaged measurements.

Test system: E. coli TESEC Mtb DapB
Assay: growth (OD600 after 10 h); higher = more growth (less inhibition)
Settings: arabinose induction (level): Low; compound 0.1 mM; raw OD600 reference: median of DMSO wells 0.227, cell-free background 0.041
Method: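 TESEC E. coli strains in which the native enzyme is deleted and replaced by arabinose-inducible Mtb Asd, DapB, CysH or TrpD, each grown in its selective medium. Strains were screened against the Prestwick library at 0.1 mM and 1% DMSO in 384-well format at low and high arabinose induction. Growth is read as OD600 after 10 h in triplicate.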

Structure (SMILES)	growth
CCOC(=O)C1=C[C@]2(CC)CCCN3CCc4c(n1c1ccccc41)[C@@H]32 [Vinpocetine]	0.191 ± 0.0094
COc1ccccc1O [Guaiacol]	0.202 ± 0.028
CC(=O)Oc1ccccc1C(=O)O [Acetylsalicylic acid]	0.237 ± 0.054
C[C@]12CC[C@@H]3c4ccc(O)cc4C[C@@H](CCCCCCCCC[S+]([O-])CCCC(F)(F)C(F)(F)F)[C@H]3[C@@H]1CC[C@@H]2O (stereo not given in full) [Fulvestrant]	0.258 ± 0.091
CC(=O)O[C@H]1C[C@@H]2CC[C@@H]3[C@H](CC[C@@]4(C)[C@H]3C[C@H]([N+]3(C)CCCCC3)[C@@H]4OC(C)=O)[C@@]2(C)C[C@@H]1N1CCCCC1 [Vecuronium bromide]	0.216 ± 0.022
NS(=O)(=O)c1cc(C2(O)NC(=O)c3ccccc32)ccc1Cl (stereo not given) [Chlorthalidone]	0.208 ± 0.017
CC[C@H]1OC(=O)[C@H](C)[C@@H](O[C@H]2C[C@@](C)(OC)[C@@H](O)[C@H](C)O2)[C@H](C)[C@@H](O[C@@H]2O[C@H](C)C[C@H](N(C)C)[C@H]2O)[C@](C)(O)C[C@@H](C)CN(C)[C@H](C)[C@@H](O)[C@]1(C)O [Azithromycin]	0.0998 ± 0.09
CC(=O)N(CC(O)CN(C(C)=O)c1c(I)c(C(=O)NCC(O)CO)c(I)c(C(=O)NCC(O)CO)c1I)c1c(I)c(C(=O)NCC(O)CO)c(I)c(C(=O)NCC(O)CO)c1I (stereo not given) [Iodixanol]	0.215 ± 0.043
CN1CCN2c3ccccc3Cc3ccccc3C2C1 (stereo not given) [Mianserine hydrochloride]	0.243 ± 0.03
Clc1ccc2nsnc2c1NC1=NCCN1 [Tizanidine HCl]	0.222 ± 0.022
CC(=O)[C@H]1CC[C@H]2[C@@H]3CCC4=CC(=O)CC[C@]4(C)[C@H]3CC[C@]12C [Progesterone]	0.182 ± 0.013
C#Cc1cccc(Nc2ncnc3cc(OCCOC)c(OCCOC)cc23)c1 [Erlotinib]	0.201 ± 0.0093
Nc1cc(-c2ccncc2)c[nH]c1=O [Amrinone]	0.271 ± 0.011
COc1cc2nc(N3CCN(C(=O)C4COc5ccccc5O4)CC3)nc(N)c2cc1OC (stereo not given) [Doxazosin mesylate]	0.208 ± 0.038
CN1CCN(CCCN2c3ccccc3Sc3ccc(S(=O)(=O)N(C)C)cc32)CC1 [Thioproperazine dimesylate]	0.249 ± 0.0047
O=c1[nH]c(=O)n([C@H]2C[C@H](O)[C@@H](CO)O2)cc1C(F)(F)F [Trifluridine]	0.174 ± 0.0024
COc1ccc2cc(CCC(C)=O)ccc2c1 [Nabumetone]	0.187 ± 0.0098
CCN(CC)CCNC(=O)c1cc(Br)c(N)cc1OC [Bromopride]	0.256 ± 0.033
O=C1C(O)=C(O)C(=O)C(O)=C1O [Tetrahydroxy-1,4-quinone hydrate]	0.226 ± 0.0024
CC(=O)N(O)CCCCCNC(=O)CCC(=O)N(O)CCCCCNC(=O)CCC(=O)N(O)CCCCCN [Deferoxamine mesylate]	0.13 ± 0.0032
O=c1cc(-c2ccc(O)c(O)c2)oc2cc(O)cc(O)c12 [Luteolin]	0.0607 ± 0.002
Nc1nc(=O)c2nc(CNc3ccc(C(=O)N[C@@H](CCC(=O)O)C(=O)O)cc3)cnc2[nH]1 [Folic acid]	0.239 ± 0.013
O=C(O)CNC(=O)C(CS)Cc1ccccc1 (stereo not given) [Thiorphan]	0.236 ± 0.019
CC1(C)S[C@@H]2[C@H](NC(=O)[C@H](NC(=O)N3CCNC3=O)c3ccccc3)C(=O)N2[C@H]1C(=O)O [Azlocillin sodium salt]	0.222 ± 0.031
Clc1cnccn1 [2-Chloropyrazine]	0.254 ± 0.025
O=C(C1CCCCC1)N1CC(=O)N2CCc3ccccc3C2C1 (stereo not given) [Praziquantel]	0.21 ± 0.027
C#C[C@]1(O)CC[C@H]2[C@@H]3CCC4=CC(=O)CC[C@@H]4[C@H]3CC[C@@]21CC [Norgestrel-(-)-D]	0.234 ± 0.04
CCCCOc1ccc(C(=O)CCN2CCCCC2)cc1 [Dyclonine hydrochloride]	0.176 ± 0.012
CC1CCc2c(N3CCC(O)CC3)c(F)cc3c(=O)c(C(=O)O)cn1c23 (stereo not given) [Nadifloxacin]	0.0498 ± 0.0021
OC(c1cc(C(F)(F)F)nc2c(C(F)(F)F)cccc12)C1CCCCN1 (stereo not given) [Mefloquine hydrochloride]	0.0483 ± 0.0032

Test system: E. coli TESEC Alr+ wild-type control
Assay: as above
Settings: compound 0.1 mM; raw OD600 reference: median of DMSO wells 0.49, cell-free background 0.052
Method: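 TESEC Mtb Alr E. coli (ΔaraC ΔtolC ΔentC Δalr ΔdadX, arabinose-inducible Mtb Alr) or the Alr+ wild-type control strain, grown in defined M9-fructose medium without D-alanine in 96-well plates with Prestwick library compounds at 0.1 mM and 1% DMSO. Low Alr induction is 0.1 µM arabinose and high induction is 10 mM arabinose.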

Structure (SMILES)	growth
COc1ncnc(NS(=O)(=O)c2ccc(N)cc2)c1OC [Sulfadoxine]	0.594 ± 0.022
c1ccc(C2CN3CCSC3=N2)cc1 (stereo not given) [Tetramisole hydrochloride]	0.529 ± 0.087
CCCC1O[C@@H]2C[C@H]3[C@@H]4CCC5=CC(=O)C=C[C@]5(C)[C@H]4[C@@H](O)C[C@]3(C)[C@]2(C(=O)CO)O1 (stereo not given in full) [Budesonide]	0.449 ± 0.02
COc1cc2ncnc(Nc3ccc(F)c(Cl)c3)c2cc1OCCCN1CCOCC1 [Gefitinib]	0.496 ± 0.03
C[C@H]1C[C@@H]2[C@H]([C@@H](O)C[C@@]3(C)[C@H]2CC[C@]3(O)C(=O)CO)[C@@]2(C)C=CC(=O)C=C12 [Methylprednisolone, 6-alpha]	0.459 ± 0.028
C[C@@H](O)[C@H]1C(=O)N2C(C(=O)O)=C(SCCNC=N)C[C@H]12 [Imipenem]	0.271 ± 0.022
CC(=O)Oc1ccccc1C(=O)Nc1ncc([N+](=O)[O-])s1 [Nitazoxanide]	0.0524 ± 0.0014
CC[C@H](C)[C@H](N)C1=N[C@H](C(=O)N[C@@H](CC(C)C)C(=O)N[C@H](CCC(=O)O)C(=O)N[C@H](C(=O)N[C@H]2CCCCNC(=O)[C@H](CC(N)=O)NC(=O)[C@@H](CC(=O)O)NC(=O)[C@H](Cc3cnc[nH]3)NC(=O)[C@@H](Cc3ccccc3)NC(=O)[C@H]([C@@H](C)CC)NC(=O)[C@@H](CCCN)NC2=O)[C@@H](C)CC)CS1 [Bacitracin]	0.49 ± 0.073
c1ccc([C@H]2CN3CCSC3=N2)cc1 [Levamisole hydrochloride]	0.511 ± 0.054
CN(Cc1cnc2nc(N)nc(N)c2n1)c1ccc(C(=O)N[C@@H](CCC(=O)O)C(=O)O)cc1 (racemic) [Amethopterin (R,S)]	0.0999 ± 0.0032
CCOC(=O)C1=C[C@]2(CC)CCCN3CCc4c(n1c1ccccc41)[C@@H]32 [Vinpocetine]	0.557 ± 0.044
COc1ccccc1O [Guaiacol]	0.558 ± 0.079
CC(=O)Oc1ccccc1C(=O)O [Acetylsalicylic acid]	0.504 ± 0.027
C[C@]12CC[C@@H]3c4ccc(O)cc4C[C@@H](CCCCCCCCC[S+]([O-])CCCC(F)(F)C(F)(F)F)[C@H]3[C@@H]1CC[C@@H]2O (stereo not given in full) [Fulvestrant]	0.439 ± 0.024
CC(=O)O[C@H]1C[C@@H]2CC[C@@H]3[C@H](CC[C@@]4(C)[C@H]3C[C@H]([N+]3(C)CCCCC3)[C@@H]4OC(C)=O)[C@@]2(C)C[C@@H]1N1CCCCC1 [Vecuronium bromide]	0.23 ± 0.013
NS(=O)(=O)c1cc(C2(O)NC(=O)c3ccccc32)ccc1Cl (stereo not given) [Chlorthalidone]	0.545 ± 0.05
CC[C@H]1OC(=O)[C@H](C)[C@@H](O[C@H]2C[C@@](C)(OC)[C@@H](O)[C@H](C)O2)[C@H](C)[C@@H](O[C@@H]2O[C@H](C)C[C@H](N(C)C)[C@H]2O)[C@](C)(O)C[C@@H](C)CN(C)[C@H](C)[C@@H](O)[C@]1(C)O [Azithromycin]	0.0526 ± 0.00017
CC(=O)N(CC(O)CN(C(C)=O)c1c(I)c(C(=O)NCC(O)CO)c(I)c(C(=O)NCC(O)CO)c1I)c1c(I)c(C(=O)NCC(O)CO)c(I)c(C(=O)NCC(O)CO)c1I (stereo not given) [Iodixanol]	0.537 ± 0.093
CN1CCN2c3ccccc3Cc3ccccc3C2C1 (stereo not given) [Mianserine hydrochloride]	0.4446 ± 0.0027
Clc1ccc2nsnc2c1NC1=NCCN1 [Tizanidine HCl]	0.623 ± 0.019

Structure (SMILES)	growth
CC(=O)[C@H]1CC[C@H]2[C@@H]3CCC4=CC(=O)CC[C@]4(C)[C@H]3CC[C@]12C [Progesterone]	0.101 ± 0.0049
C#Cc1cccc(Nc2ncnc3cc(OCCOC)c(OCCOC)cc23)c1 [Erlotinib]	0.436 ± 0.03
Nc1cc(-c2ccncc2)c[nH]c1=O [Amrinone]	0.446 ± 0.027
COc1cc2nc(N3CCN(C(=O)C4COc5ccccc5O4)CC3)nc(N)c2cc1OC (stereo not given) [Doxazosin mesylate]	0.0495 ± 0.0017
CN1CCN(CCCN2c3ccccc3Sc3ccc(S(=O)(=O)N(C)C)cc32)CC1 [Thioproperazine dimesylate]	0.409 ± 0.041
O=c1[nH]c(=O)n([C@H]2C[C@H](O)[C@@H](CO)O2)cc1C(F)(F)F [Trifluridine]	0.476 ± 0.016
COc1ccc2cc(CCC(C)=O)ccc2c1 [Nabumetone]	0.485 ± 0.0083
CCN(CC)CCNC(=O)c1cc(Br)c(N)cc1OC [Bromopride]	0.428 ± 0.011
O=C1C(O)=C(O)C(=O)C(O)=C1O [Tetrahydroxy-1,4-quinone hydrate]	0.5 ± 0.021
CC(=O)N(O)CCCCCNC(=O)CCC(=O)N(O)CCCCCNC(=O)CCC(=O)N(O)CCCCCN [Deferoxamine mesylate]	0.1754 ± 0.0017
O=c1cc(-c2ccc(O)c(O)c2)oc2cc(O)cc(O)c12 [Luteolin]	0.174 ± 0.18
Nc1nc(=O)c2nc(CNc3ccc(C(=O)N[C@@H](CCC(=O)O)C(=O)O)cc3)cnc2[nH]1 [Folic acid]	0.446 ± 0.02
O=C(O)CNC(=O)C(CS)Cc1ccccc1 (stereo not given) [Thiorphan]	0.475 ± 0.036
CC1(C)S[C@@H]2[C@H](NC(=O)[C@H](NC(=O)N3CCNC3=O)c3ccccc3)C(=O)N2[C@H]1C(=O)O [Azlocillin sodium salt]	0.631 ± 0.06
Clc1cnccn1 [2-Chloropyrazine]	0.586 ± 0.067
O=C(C1CCCCC1)N1CC(=O)N2CCc3ccccc3C2C1 (stereo not given) [Praziquantel]	0.447 ± 0.019
C#C[C@]1(O)CC[C@H]2[C@@H]3CCC4=CC(=O)CC[C@@H]4[C@H]3CC[C@@]21CC [Norgestrel-(-)-D]	0.517 ± 0.04
CCCCOc1ccc(C(=O)CCN2CCCCC2)cc1 [Dyclonine hydrochloride]	0.449 ± 0.034
CC1CCc2c(N3CCC(O)CC3)c(F)cc3c(=O)c(C(=O)O)cn1c23 (stereo not given) [Nadifloxacin]	0.0538 ± 0.0013
OC(c1cc(C(F)(F)F)nc2c(C(F)(F)F)cccc12)C1CCCCN1 (stereo not given) [Mefloquine hydrochloride]	0.04863 ± 0.00045
